Screens deposited in PubChem BioAssay by several laboratories.
PTEN del growth – growth suppressors of cells with PTEN tumor suppressor deletion; HCT116 PTEN-null viability, CellTiter-Glo, 60 h; hits give low values; AID 827; 140,000 compounds, 1.2% hits; viability, % at 10 µM;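 active = viability at or below a set limit, 4 SD under the median of all tested compounds, cut at about 3.7% in these data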;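 note: PTEN knockout HCT116 line with beta catenin targeted HCT116 as companion control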
INS promoter inh – TRM-6 insulin promoter activity inhibition; TRM-6 cells (human fetal islet line), insulin promoter-eGFP reporter, imaging; reporter expression induced with tamoxifen; inhibition, % at 2 µM; 130,000 compounds, 0.9% hits;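 active = inhibition above the mean plus 3 SD, with well images judged a real hit on visual review, cut at about 60% in these data, passing the limit was not always enough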
ROMK primary – modulates human ROMK potassium channel activity. 130,000 compounds, 2% hits. B-score at 10 µM. Tet-inducible ROMK, thallium flux fluorescence; actives lie on both sides. P48048;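 active = signal ratio slope over the read window, or its plate-corrected B-score, at least 3 SD from the plate mean, either direction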;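 note: B-score of the F/F0 ratio slope over 7 to 12 s after thallium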
Target sequence (P48048 whole entry, looked up): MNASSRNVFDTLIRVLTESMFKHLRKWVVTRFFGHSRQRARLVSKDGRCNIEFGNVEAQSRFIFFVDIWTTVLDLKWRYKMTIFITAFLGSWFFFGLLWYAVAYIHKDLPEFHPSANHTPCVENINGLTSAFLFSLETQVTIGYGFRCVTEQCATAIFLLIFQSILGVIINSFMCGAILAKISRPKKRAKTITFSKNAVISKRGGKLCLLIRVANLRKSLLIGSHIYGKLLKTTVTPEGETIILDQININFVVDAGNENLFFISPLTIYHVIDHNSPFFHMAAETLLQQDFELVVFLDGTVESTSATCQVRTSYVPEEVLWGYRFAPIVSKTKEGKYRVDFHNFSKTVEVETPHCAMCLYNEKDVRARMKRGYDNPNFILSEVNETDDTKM
bCat KO growth – beta-catenin-lacking colon tumor cell growth suppression | HCT116 beta-catenin knockout viability, CellTiter-Glo, 60 h; hits give low values | viability, % at 10 µM | 140,000 compounds, 1.5% hits | AID 818;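 active = viability at or under a set limit, the compound median less 4 SD, cut at about 6% in these data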
L major viab – inhibitors of Leishmania major promastigote growth; Leishmania major promastigotes, resazurin fluorescence viability; inhibition, % at 10 µM; 200,000 compounds, 9% hits; AID 1063; in the data active = inhibition above about 50%;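 note: promastigotes grown with compound for 44 hours at 28 °C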
p97 inhibitor – human p97 ATPase inhibition; recombinant p97 ATPase, Kinase-Glo ATP luminescence, 3 h; inhibition, % at 8 µM; P55072; 220,000 compounds, 0.42% hits; in the data active = inhibition above about 15%
A number is an active result. Hits are enriched below; roughly 10% of the tested compounds scored in any of these assays.

What do the screens show for `CC1CN(CCCSc2ccc(Cl)cc2)CC(C)O1` (stereo unspecified)?
ROMK primary: inactive; L major viab: 85; p97 inhibitor: inactive

What do the screens show for `COc1ccc(/C=C/C(=O)NC(=S)Nc2ccccc2C(=O)NC2CCCCC2)cc1`?
PTEN del growth: inactive; INS promoter inh: inactive; bCat KO growth: inactive; L major viab: 91; p97 inhibitor: inactive

Results for Brc1ccc2c(c1)C(C1=NCCN1)c1ccccc1CS2 (stereo unspecified) ?
PTEN del growth: inactive; INS promoter inh: inactive; ROMK primary: inactive; bCat KO growth: inactive; L major viab: inactive; p97 inhibitor: inactive

How did COc1cccc(CN(CC2CCCO2)S(=O)(=O)c2ccc(-n3cnnn3)c(OC)c2)c1 (stereo unspecified) do in these assays?
L major viab: inactive; p97 inhibitor: inactive

Results for CC(=O)Nc1ccc2nc(-c3ccco3)[nH]c2c1 ?
INS promoter inh: inactive; ROMK primary: inactive; L major viab: inactive; p97 inhibitor: inactive

What do the screens show for `COc1ccc(NS(=O)(=O)c2cc(NC(=O)c3cnccn3)ccc2N2CCCC2)cc1`?
PTEN del growth: inactive; INS promoter inh: inactive; bCat KO growth: inactive; L major viab: 93; p97 inhibitor: inactive

What do the screens show for `Cn1c(C(=O)OC(C(=O)NCc2ccco2)c2ccncc2)cc2sccc21` (stereo unspecified)?
PTEN del growth: inactive; INS promoter inh: inactive; ROMK primary: inactive; bCat KO growth: inactive; L major viab: inactive; p97 inhibitor: inactive

How did NC(=S)Nc1cccc2cccnc12 do in these assays?
PTEN del growth: inactive; INS promoter inh: inactive; bCat KO growth: inactive; L major viab: 89; p97 inhibitor: inactive

Results for Cc1cc(/C=N/n2c(COc3ccccc3C)nc3ccccc3c2=O)c(O)c([N+](=O)[O-])c1 ?
PTEN del growth: inactive; bCat KO growth: inactive; L major viab: inactive; p97 inhibitor: inactive

How did O=C1CCC(CCC(=O)N2CCCC(C(=O)c3cccc(C(F)(F)F)c3)C2)=NN1 (stereo unspecified) do in these assays?
ROMK primary: inactive; L major viab: inactive; p97 inhibitor: inactive

How did COc1ccccc1NC(=S)N1CCC(NC(=O)NC23CC4CC(CC(C4)C2)C3)CC1 do in these assays?
PTEN del growth: inactive; bCat KO growth: inactive; L major viab: 97.3; p97 inhibitor: inactive

How did COc1ccccc1-c1c(-c2ccc(OCC(=O)NN)cc2O)n[nH]c1C(F)(F)F do in these assays?
PTEN del growth: inactive; INS promoter inh: inactive; ROMK primary: inactive; bCat KO growth: inactive; L major viab: 87.2; p97 inhibitor: inactive

Results for Cc1cc(C)c(O)c(-c2cc(C(=O)Nc3ccc(S(=O)(=O)N4CCOCC4)cc3)[nH]n2)c1 ?
PTEN del growth: 1.2; ROMK primary: inactive; bCat KO growth: 2.3; L major viab: 90.4; p97 inhibitor: inactive

What do the screens show for `CC(C)n1c(=O)[nH]c2ccccc21`?
PTEN del growth: inactive; INS promoter inh: inactive; bCat KO growth: inactive; L major viab: inactive; p97 inhibitor: inactive

How did O=C1NCC2=C1C(c1ccc(Br)cc1)Nc1ccccc1N2 (stereo unspecified) do in these assays?
PTEN del growth: inactive; bCat KO growth: inactive; L major viab: inactive; p97 inhibitor: inactive

Results for CC(C)CCNC(=S)Nc1ccc([N+](=O)[O-])cc1 ?
PTEN del growth: inactive; INS promoter inh: inactive; ROMK primary: inactive; bCat KO growth: inactive; L major viab: 68; p97 inhibitor: inactive

How did Cc1cccc(C)c1NC(=O)CN(C)C(=O)C(c1ccccc1)c1ccccc1 do in these assays?
PTEN del growth: inactive; INS promoter inh: inactive; bCat KO growth: inactive; L major viab: 86; p97 inhibitor: inactive

What do the screens show for `COc1cccc(CSc2ccc(S(=O)(=O)N3CCOCC3)cc2C(=O)NCC2CCCO2)c1OC` (stereo unspecified)?
ROMK primary: inactive; L major viab: inactive; p97 inhibitor: inactive

How did Cc1ccc2nc(SCC(=O)N/N=C/c3ccco3)cc(C)c2c1 do in these assays?
INS promoter inh: inactive; ROMK primary: inactive; L major viab: inactive; p97 inhibitor: inactive

What do the screens show for `O=C(c1ccc([N+](=O)[O-])cc1)N1CCSC1c1cccc(Cl)c1` (stereo unspecified)?
INS promoter inh: inactive; L major viab: 51; p97 inhibitor: inactive

How did COc1ccc(CN=C2NC(=O)CC(C(=O)Nc3ccccc3C)S2)cc1 (stereo unspecified) do in these assays?
PTEN del growth: inactive; bCat KO growth: inactive; L major viab: inactive; p97 inhibitor: inactive

How did C=CCOc1ccc(C2C(C#N)=C(N)N(Nc3ccccc3)C3=C2C(=O)CC(C)(C)C3)cc1OC (stereo unspecified) do in these assays?
PTEN del growth: inactive; bCat KO growth: inactive; L major viab: 89; p97 inhibitor: inactive

How did Cc1ccc(CN2CCN(C/C(Cl)=C/c3ccccc3)CC2CCO)o1 (stereo unspecified) do in these assays?
ROMK primary: inactive; L major viab: 78; p97 inhibitor: inactive

How did O=C1CCCC2=C1C(c1ccco1)Nc1ccc(C(=O)c3ccccc3)cc1N2 (stereo unspecified) do in these assays?
PTEN del growth: inactive; ROMK primary: inactive; bCat KO growth: inactive; L major viab: 73; p97 inhibitor: inactive

What do the screens show for `Nc1nc(Cl)cc(N2CCC(c3cc(-c4ccc(Cl)cc4Cl)n[nH]3)CC2)n1`?
PTEN del growth: inactive; INS promoter inh: inactive; bCat KO growth: 3.2; L major viab: inactive; p97 inhibitor: inactive

How did C=CCc1cc(Cl)ccc1OCCOCCNC(C)CC (stereo unspecified) do in these assays?
ROMK primary: inactive; L major viab: 90; p97 inhibitor: inactive

Results for CCN1/C(=C2\C(=O)N(C)C(=S)N2C)C=Cc2cc(C)ccc21 ?
PTEN del growth: inactive; bCat KO growth: inactive; L major viab: inactive; p97 inhibitor: inactive

What do the screens show for `CC(=O)Nc1nc(N2C(=O)c3ccccc3C2=O)n(-c2ccccc2)n1`?
PTEN del growth: inactive; INS promoter inh: 76; ROMK primary: inactive; bCat KO growth: inactive; L major viab: inactive; p97 inhibitor: inactive

What do the screens show for `CC1Cc2ccccc2N1C(=O)CN(C)S(=O)(=O)c1cccc2cccnc12` (stereo unspecified)?
PTEN del growth: inactive; bCat KO growth: inactive; L major viab: inactive; p97 inhibitor: inactive

What do the screens show for `Cc1ccc(-c2cc(C(=O)NCc3ccccn3)c3ccccc3n2)cc1C`?
PTEN del growth: 1.9; INS promoter inh: inactive; bCat KO growth: 3.4; L major viab: 88; p97 inhibitor: inactive

How did CN(CC(=O)N1CCCCC1)S(=O)(=O)c1cccc2cccnc12 do in these assays?
PTEN del growth: inactive; INS promoter inh: 85.7; bCat KO growth: inactive; L major viab: inactive; p97 inhibitor: inactive

Results for CCOc1cc(Br)ccc1S(=O)(=O)NCc1ccccc1 ?
PTEN del growth: inactive; ROMK primary: inactive; bCat KO growth: inactive; L major viab: inactive; p97 inhibitor: inactive

Results for C/C(=N\Nc1nc2ccccc2[nH]1)c1cc2ccccc2o1 ?
PTEN del growth: inactive; INS promoter inh: inactive; bCat KO growth: inactive; L major viab: 68; p97 inhibitor: inactive

How did COc1ccc(S(=O)(=O)CC(O)CN2CCCC2=O)cc1 (stereo unspecified) do in these assays?
PTEN del growth: inactive; INS promoter inh: inactive; bCat KO growth: inactive; L major viab: inactive; p97 inhibitor: inactive
